Calls of active or inactive are those of the source. Entries that show only a call come without a potency. The call rests on the fitted dose curve; in most records, active means well fitted activation curve with a large enough effect; inconclusive means small, poorly fitted or top-dose-only effect; inactive means flat fitted curve, though single readings scatter.

This test can be described thus: Confirmation and Secondary Assay for Modulators of Hemoglobin Beta Chain Splicing at IVS2 654 locus (AID 910).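 Further: HeLa cells stably carrying EGFP split by mutant beta-globin IVS2-654 intron.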 As to conditions: HeLa EGFP-654 splicing reporter, GFP fluorescence, 48 h; series mostly up to 46.1 µM. The text has this: NIH Chemical Genomics Center [NCGC] NIH Molecular Libraries Screening Centers Network [MLSCN] MLSCN Grant: 1 X01 MH080684-01 PI Name: Dr. Ryszard Kole NCGC Assay Overview: Modulation of Alternative Splicing as Therapy Abnormal splicing is associated with a number of diseases, including cancer and genetic diseases such as cystic fibrosis, muscular dystrophy and beta-thalassemia. Alteration of disease associated splicing patterns provides a promising target for treatment. […] Mutations in the second intron of the b-globin gene at positions 654 or 705 are clinically relevant and cause mis-splicing which results in an out of frame gene product. […] EGFP-654 HeLa Cells as screen system. HeLa cell lines were stably transfected with a construct in which the EGFP (enhanced green fluorescent protein) cDNA was interrupted by the second intron of the beta-globin gene (IVS2-654). The ISV2 intron contains mutations which cause mis-splicing of EGFP and premature termination of EGFP which results in a nonfluorescent protein product. […] Expression of the transgene was driven by the CMV promoter. We concluded that a low molecular weight compound, which restored correct splicing of intron 2 would also generate functional EGFP protein, resulting in a fluorescent signal. Thus, the HeLa cells that express the EGFP-654 construct can be used for high throughput screening of a chemical library.
NCGC Assay Protocol Summary: Confirmatory Screening. Freshly thawed HeLa EGFP-654 cells were seeded in 5 ul of optimem media (Invitrogen) containing 2 % fetal calf serum (Hyclone) and 1x penicillin/streptomycin (Invitrogen) at a concentration of 500 cells per well in 1536-well plates. Cells were incubated overnight at 37C in 5% CO2. The next day, cells were treated with DMSO, 500 nM antisense ISV2 654 PNA control oligo, or library compound and allowed to grow at 37C in 5% CO2 for 2 days. The PNA oligo blocked the mutation site in the intron and allowed proper (wild type) splicing to occur, resulting in full length EGFP expression and also allowed for optimization of the assay parameters. Plates were read in the Acumen Explorer (TTP Labtech) using 488 nm laser excitation and 500-520 nm emission PMT filter in a 1 x 8 uM capture mode. Fluorescnet objects ranging in size from 5 to 250 uM were measured and the total peak GFP intensity for each well was used for data analysis. Keywords: Thalassemia, beta-thalassemia, beta-globin, EGFP, ISV2 654, ISV2 705, SSO, PNA, antisense, splicing, MLSMR, MLSCN, NIH Roadmap, qHTS, NCGC
As for `C=C[C@]1(C)CC(=O)[C@@]2(O)[C@@]3(C)C(O)CCC(C)(C)C3C(O)C(OC(C)=O)[C@@]2(C)O1` (stereo not given in full), the Potency result is “inactive”.

In the case of `CC(=O)N[C@H](Cc1c[nH]c2ccccc12)C(N)=O`, the Potency result was “inactive”.

`NC(N)=NCCCC(NC(=O)C(N)Cc1ccc(O)cc1)C(=O)O` (stereo not given): the Potency entry is “inactive”.

On to `CC(C)=CCc1c(O)cc(C)oc1=O`, for which the Potency entry is “inactive”.

As for `CC1O[C@@H](O[C@H]2C(Oc3cc(O)c4c(=O)cc(-c5ccc(O)cc5)oc4c3)OC(CO)C(O)C2O)C(O)C(O)C1O` (stereo not given in full), the Potency result was “inactive”.

Regarding `O=c1c(O)c(-c2ccccc2)oc2cc(O)ccc12`, the Potency entry is “inactive”.

Regarding `CCC(C)C(=O)OC1C2CC3=C4CC(=O)OC(c5ccoc5)[C@]4(C)CCC3[C@@](C)(C2=O)C(CC(=O)OC)C1(C)C` (stereo not given in full), the Potency result is “inactive”.

For `NCC1O[C@@H](OC2C(N)C[C@H](N)[C@@H](O[C@H]3OC(CO)C(O)C(N)C3O)C2O)C(O)C(O)C1O` (stereo not given in full), the Potency entry is “inactive”.

On to `CC1(C)CC[C@]2(C)CC[C@@]3(C)C(=CCC4[C@@]5(C)CCC(O)C(C)(C)C5CC[C@@]43C)C2C1` (stereo not given in full), for which the Potency entry is “inactive”.

Turning to `COc1cc(O)c(C(C)=O)c(OC)c1`, the Potency entry was “inactive”.

With `O=C(O)C1CC(C2CCCCN2)CN2CCCCC12` (stereo not given), the Potency entry was “inactive”.

Take `COc1ccc2c(c1)CCC1C2CC[C@@]2(C)C(O)CCC12` (stereo not given in full): the Potency entry is “inactive”.

As to `C[C@]12C=CC(=O)C=C1CCC1C2C(=O)C[C@]2(C)C1CC[C@]2(O)C(=O)CO` (stereo not given in full), the Potency result was “inactive”.

Regarding `O=C(/C=C/c1ccc(O)cc1)c1ccccc1O`, the Potency result is “inactive”.

As for `CC(=O)OCC(=O)[C@]1(O)C(C)CC2C3CCC4=CC(=O)C=C[C@@]4(C)[C@]3(F)C(O)C[C@@]21C` (stereo not given in full), the Potency entry is “inactive”.

As to `NCC1O[C@@H](O[C@H]2C(O)C(O[C@@H]3C(O[C@H]4OC(CO)C(O)C(O)C4N)C(N)CC(N)[C@H]3O)O[C@@H]2CO)C(N)C(O)C1O` (stereo not given in full), the Potency result is “inactive”.

As to `CC(=O)Oc1cc(-c2coc3cc(OC(C)=O)c(OC(C)=O)c(OC(C)=O)c3c2=O)cc(OC(C)=O)c1OC(C)=O`, the Potency entry was “inactive”.

As for `O=c1ccn(C2OC(COP(=O)(O)OP(=O)(O)OP(=O)(O)O)C(O)C2O)c(=O)[nH]1` (stereo not given), the Potency entry is “inactive”.

In the case of `CCC(C(=O)O)c1ccccc1` (stereo not given), the Potency entry was “inactive”.

`CSC(N)=NCCCC(N)C(=O)O` (stereo not given): the Potency result was “inactive”.

On to `COC1C=CO[C@@]2(C)Oc3c(C)c(O)c4c(O)c(c(C=NN5CCN(C)CC5)c(O)c4c3C2=O)NC(=O)/C(C)=C\C=CC(C)C(O)[C@@H](C)C(O)C(C)[C@H](OC(C)=O)C1C` (stereo not given in full), for which the Potency entry is “inactive”.

Regarding `COc1ccccc1-c1cc(=O)c2cccc(OC)c2o1`, the Potency entry is “inactive”.

Consider `O=C(NCO)c1cccnc1`, for which the Potency result was “inactive”.

As to `Cc1cc(O)c2c(c1O)C(=O)c1c(O)cc(C)c(O)c1C2=O`, the Potency entry was “inactive”.

In the case of `O=c1c(O)c(-c2ccccc2)oc2ccccc12`, the Potency entry is “inactive”.

With `S=c1ccss1`, the Potency result was “inactive”.

For the molecule `CCC1OC(=O)CC(O)C(C)[C@@H](O[C@@H]2OC(C)[C@H](O[C@@H]3C[C@@](C)(O)C(O)C(C)O3)C(N(C)C)C2O)[C@H](CC=O)CC(C)C(=O)/C=C/C(C)=C/[C@@H]1COC1OC(C)C(O)C(OC)[C@@H]1OC` (stereo not given in full), the Potency entry was “inactive”.

`CCCC1OC2CC3C4CCC5=CC(=O)C=CC5(C)C4C(O)CC3(C)[C@]2(C(=O)CO)O1` (stereo not given in full): the Potency entry was “inactive”.

In the case of `CCOC(=O)C(CCc1ccccc1)NC(C)C(=O)N1C(C(=O)O)CC2CCCC21` (stereo not given), the Potency entry was “inactive”.

Turning to `COc1cc(O)cc(/C=C/c2ccccc2)c1`, the Potency entry was “inactive”.

With `COc1cccc(/C=C/C(=O)O)c1C(C)C`, the Potency entry is “inactive”.

On to `C/C1=C/CC(C)(C)/C=C/C/C(C)=C/CC1`, for which the Potency entry was “inactive”.

In the case of `COc1ccc(CCC(=O)c2c(O)cc(OC3OC(CO)C(O)C(O)C3O[C@@H]3OC(C)C(O)C(O)C3O)cc2O)cc1O` (stereo not given in full), the Potency entry was “inactive”.

As for `CC(=O)OC1CC[C@@]2(C)C3=CC(=O)[C@]4(C)C(CC5OC6(OCC(C)CC6Br)C(C)C54)C3CC[C@H]2C1` (stereo not given in full), the Potency result is “inactive”.

For the molecule `COC1C(O)C(CO)OC1n1cnc2c(=O)[nH]c(N)nc21` (stereo not given), the Potency entry was “inactive”.

In the case of `CCc1ccc2c(O)c3c(cc2c1C(=O)OC)C(=O)c1c(O)ccc(O)c1C3=O`, the Potency result was “inactive”.

Consider `CC(C)(O)C1CC[C@@]2(C)C3CCC4[C@@]5(C)CCCC(C)(C)C5C(O)C[C@]4(C)[C@]3(C)CC[C@@H]12` (stereo not given in full), for which the Potency entry was “inactive”.

In the case of `CCCCCCCCCCCCCCC(C(=O)O)C(O)(CC(=O)OC)C(=O)O` (stereo not given), the Potency result was “inactive”.

With `CN1CCCC1c1cccnc1` (stereo not given), the Potency result was “inactive”.

As for `CC(=O)[C@]1(O)CCC2C3CCC4=CC(=O)CC[C@@]4(C)C3CC[C@]21C` (stereo not given in full), the Potency result was “inactive”.

For the origin of these results see PubChem BioAssay (NCATS).
